Compounds with a hit are over-represented: about 2.7% of the library has one in this group of screens.
SKN-1 block = inhibitors of C. elegans SKN-1; C. elegans VP596 Pgst-4::GFP/RFP ratio, acrylamide-induced, 24 h; hit rate 0.49% among 360,000; inhibition, % at 21.8 µM;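 active = interference check ratio from 0.5 to 1.5 plus GFP to RFP signal ratio inhibition reaching or exceeding a fixed threshold, cut at about 30% in these data, passing the limit was not always enough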
ATG4B inhibitor = inhibitors of human ATG4B cysteine protease; Q9Y4P1; ATG4B cleavage of LC3-PLA2, NBD-HPC fluorescence, 1 h; inhibition, % at 8.33 µM; hit rate 0.51% among 340,000; in the data active = inhibition above about 40%
CFTR F508del cor = correctors of CFTR F508del function in bronchial epithelial cells; CFBE cells, YFP halide quenching; stimulated with forskolin plus potentiator P3; % fluorescence drop versus neutral controls; activity (quench increase), % at 7.58 µM; hit rate 0.36% among 350,000;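 active = mean added fluorescence quench of at least 8% versus neutral control, with both replicates also reaching 8%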;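 note: cells transiently co-express mutant CFTR-F508del with the halide-sensitive YFP; corrector assay measuring rescue of mutant channel to the surface after 24 h compound exposure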
NRP1-CendR mod = alters CendR peptide binding to human NRP-1; inhibition, % at 25 µM; FAM-RPARPAR peptide binding to NRP-1, fluorescence polarization; O14786; hit rate 0.85% among 360,000;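 active = inhibition or corrected inhibition above about 18%, plus a signal ratio from 0.5 to 1.5, limit read from the data, passing the limit was not always enough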
Target sequence (O14786 whole entry, looked up): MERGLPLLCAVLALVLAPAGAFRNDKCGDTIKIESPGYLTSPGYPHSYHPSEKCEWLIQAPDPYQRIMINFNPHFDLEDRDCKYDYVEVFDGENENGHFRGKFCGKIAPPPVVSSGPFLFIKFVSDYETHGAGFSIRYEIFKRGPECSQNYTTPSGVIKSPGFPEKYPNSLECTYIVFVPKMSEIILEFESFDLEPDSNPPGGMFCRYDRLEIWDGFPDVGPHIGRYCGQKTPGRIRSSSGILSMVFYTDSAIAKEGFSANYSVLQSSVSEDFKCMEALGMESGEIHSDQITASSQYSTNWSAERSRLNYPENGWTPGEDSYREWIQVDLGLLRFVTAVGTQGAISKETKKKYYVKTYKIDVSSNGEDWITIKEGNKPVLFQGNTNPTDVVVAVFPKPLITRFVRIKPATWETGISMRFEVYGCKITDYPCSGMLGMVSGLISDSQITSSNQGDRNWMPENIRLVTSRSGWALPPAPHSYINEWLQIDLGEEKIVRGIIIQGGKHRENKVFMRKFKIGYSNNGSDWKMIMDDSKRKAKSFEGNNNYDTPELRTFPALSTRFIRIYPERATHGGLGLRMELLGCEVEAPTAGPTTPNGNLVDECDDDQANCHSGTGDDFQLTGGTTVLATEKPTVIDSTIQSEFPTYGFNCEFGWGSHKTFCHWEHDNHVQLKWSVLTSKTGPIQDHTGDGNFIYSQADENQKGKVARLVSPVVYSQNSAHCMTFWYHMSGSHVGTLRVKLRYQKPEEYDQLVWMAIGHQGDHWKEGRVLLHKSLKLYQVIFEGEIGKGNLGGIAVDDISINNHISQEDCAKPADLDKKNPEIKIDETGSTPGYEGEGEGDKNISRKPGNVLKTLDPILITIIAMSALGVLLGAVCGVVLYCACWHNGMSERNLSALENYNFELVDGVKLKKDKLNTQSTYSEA
MPTP inh = blocks calcium-induced mitochondrial swelling | isolated mouse mitochondria, Ca2+ swelling absorbance, 30 min | inhibition, % at 10 µM | hit rate 1.4% among 360,000 | AID 602449;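 active = inhibition of 50% or more, scaled per plate between neutral and stimulator controls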;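 note: 0% = DMSO wells given calcium and 100% = 1 mM EGTA wells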
MPTP counter = mitochondrial membrane potential, counter-screen. isolated mitochondria, Rhodamine 123 fluorescence. AID 624504. hit rate 78% among 5,000. shares compounds with MPTP inh. inhibition, % at 10 µM; in the data active = inhibition above about 22%;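 note: 0% = DMSO vehicle and 100% = positive control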
MPTP abs DR = dose response confirmation of mitochondrial permeability transition pore inhibitors; shares compounds with MPTP inh; isolated mitochondria swelling, absorbance; IC50, µM; hit rate 58% among 780; AID 651561; in the data active = IC50 below about 20 µM
MPTP counter DR = active in counter-screen for permeability transition pore inhibitors; hit rate 49% among 780; shares compounds with MPTP inh; IC50, µM; isolated mitochondria counterscreen, fluorescence read-out; in the data active = IC50 below about 80 µM
* hit, by the source's call; i = inactive; . = no result shown; + = active, no number.

SMILES	SKN-1 block	ATG4B inhibitor	CFTR F508del cor	NRP1-CendR mod	MPTP inh	MPTP counter	others
CC(C)(C)c1ccc(OCCNC(=S)Nc2ccccc2)cc1	-1	25	3	7	92*	89*
S=C(NC1CC1)NC1CCCc2ccccc21 (stereo not given)	10	-5	2	-20	0	.
CC(C)(C)c1nnc(NC(=O)Nc2ccc(Cl)cc2)s1	5	-3	0	1	58*	86*
CC[C@@]12C(=O)N(c3ccc(C)cc3)C(=O)N1[C@H](c1cccc(C)c1)[C@@H]1C(=O)N(Cc3ccccc3)C(=O)[C@@H]12	7	-14	4	9	0	.
CCOc1ccc2nc(NC(=O)c3ccc(OC)c(S(=O)(=O)N4CCOCC4)c3)sc2c1	-5	-35	.	0	3	.
C[C@@H]1CN([C@@H](C)CO)C(=O)c2cc(NC(=O)Nc3ccc4c(c3)OCO4)ccc2O[C@@H]1CN(C)C(=O)Nc1ccc(F)cc1	.	.	2	.	.	.
C[C@H]1CN([C@@H](C)CO)C(=O)c2cccc(NC(=O)c3ccc(-c4nccs4)cc3)c2O[C@H]1CN(C)CC1CC1	.	.	0	.	.	.
COc1ccc(CCNc2c(C)c(C)nc3ncnn23)cc1	5	1	1	2	74*	83*
COc1ccc2c3c([nH]c2c1)[C@H](CO)NCC31CCN(C(=O)Nc2ccc(F)cc2F)CC1	.	.	0	.	.	.
Cc1ccc(NC(=O)COC(=O)c2ccco2)cc1S(=O)(=O)N1CCOCC1	-2	-7	0	-15	-1	.
CN1C(=O)c2cc(NC(=O)Nc3ccccc3)ccc2OC[C@H]2O[C@@H](CC(=O)NC3CCC3)CC[C@H]21	.	.	-2	.	.	.
COc1ccc(O)c(-c2cc(-c3ccccc3[N+](=O)[O-])[nH]n2)c1	3	19	.	1	2	.
O=C(c1cccc(F)c1)N1C[C@@H]2[C@H](c3ccccc31)[C@@H](CO)N2C(=O)c1ccccn1	.	.	-2	.	.	.
COc1ccc(CNC(=O)c2cccc3c(-c4ccc(F)c(F)c4)coc23)cc1OC	-12	.	.	-6	88*	80*
COc1cccc(CNC(=O)C[C@H]2CC[C@@H]3[C@@H](COc4ccc(NC(C)=O)cc4C(=O)N3C)O2)c1	.	.	-2	.	.	.
COc1ccc(CC(=O)Nc2cccc(SC)c2)cc1OC	12	-11	-2	-1	54*	42*
C[C@H]1CN([C@@H](C)CO)C(=O)c2cc(/C=C/c3ccccc3)cnc2O[C@@H]1CN(C)Cc1cccnc1	.	.	0	.	.	.
O=S(=O)(c1ccccc1)c1nc(Nc2cccc(O)c2)sc1Cl	-2	-15	.	-11	54*	39*
O=C(CCN1CCCCC1)N[C@@H]1CC[C@@H](CCn2cc(-c3ccccc3)nn2)O[C@@H]1CO	.	.	3	.	.	.
CCc1ccccc1NC(=O)c1ccc(CN2CCC(Cc3ccccc3)CC2)cc1	9	6	.	32*	57*	-14
Cc1ccc2[nH]c3c(N4CCN(Cc5ccccc5)CC4)ncnc3c2c1	12	2	.	5	85*	68*
CCOc1ccc(C(=O)c2cc([N+](=O)[O-])ccc2N2CCOCC2)cc1	12	0	.	-12	0	.
CCC(Oc1ccccc1)C(=O)Nc1ncc([N+](=O)[O-])s1 (stereo not given)	1	-7	-1	-14	89*	98*
COc1cccc(/C=N/NC(=O)c2cc3c(OC)c(OC)ccc3[nH]2)c1OC	3	-24	6	5	2	.
Cc1ccc(CNCCC2=CCCCC2)cc1	-19	2	.	-11	65*	-2	MPTP abs DR=19*;MPTP counter DR=48*
SMILES	SKN-1 block	ATG4B inhibitor	CFTR F508del cor	NRP1-CendR mod	MPTP inh	MPTP counter	others
Cc1cc(C(=O)CSc2nc3ccccc3c(=O)[nH]2)c(C)n1CC1CCCO1 (stereo not given)	-4	-16	0	-15	81*	75*
O=C(Nc1cccc(F)c1)c1cc(S(=O)(=O)NCCC2=CCCCC2)ccc1F	3	-9	.	-2	63*	78*
CCCNC(=O)N1CC2(CCN(C(=O)C3CCC3)CC2)c2c([nH]c3cc(OC)ccc23)[C@H]1CO	.	.	-3	.	.	.
O=C(NNC(=O)c1cccnc1)Nc1ccc([N+](=O)[O-])cc1	-4	4	.	7	102*	102*
COc1ccc(CNS(=O)(=O)c2ccc3c(c2)CC(C)N3C(=O)C2CC2)cc1 (stereo not given)	-24	-6	-2	8	99*	88*
CCc1ccc(CN(C)C(=O)c2cc(COc3cccc4cnccc34)on2)cc1	1	9	2	7	99*	103*
Cc1ccccc1Oc1nc2ccccn2c(=O)c1/C=C(\C#N)C(=O)Nc1c(C)n(C)n(-c2ccccc2)c1=O	6	5	.	-2	0	.
O=C(CSc1nc(-c2ccco2)cc(C(F)(F)F)n1)Nc1ccc(C(=O)N2CCCCC2)cc1	14	0	-5	6	54*	92*
O=C(COC(=O)CNS(=O)(=O)/C=C/c1ccccc1)Nc1cc(S(=O)(=O)N2CCCCC2)ccc1Cl	-3	-17	0	-15	70*	14	MPTP abs DR=i;MPTP counter DR=11*
COC(=O)c1sccc1N/N=C/c1cccc(Oc2ccccc2)c1	-3	-8	2	2	64*	-8	MPTP abs DR=i;MPTP counter DR=>80
COCCCNC(=O)c1c(N)n(/N=C/c2cccnc2)c2nc3ccccc3nc12	-20	-2	.	4	+	-2
O=C(C[C@@H]1C=C[C@H](NC(=O)C2CCOCC2)[C@@H](CO)O1)NCC1CCCCC1	.	.	1	.	.	.
Cc1cc(N/N=C/c2c(O)ccc3ccccc23)nc(-c2ccccc2O)n1	5	24	5	10	66*	52*
O=C(O)CC(C(=O)O)N1C(=O)/C(=C/C=C/c2ccco2)SC1=S (stereo not given)	10	31	0	-131	2	.
CC(C)(C)c1ccc(C(=O)Nc2cccc([N+](=O)[O-])c2)cc1	7	6	.	-14	95*	85*
COc1ccc(S(=O)(=O)Nc2ccc3c(c2)C(=O)N([C@H](C)CO)C[C@@H](C)[C@H](CN(C)Cc2ccc(Cl)c(Cl)c2)OCCCC[C@@H](C)O3)cc1	.	.	2	.	.	.
CNC(=O)C[C@@H]1CC[C@H]2[C@@H](COc3ccc(NC(=O)c4cc(C)on4)cc3C(=O)N2C)O1	.	.	2	.	.	.
CCn1c(SCC(=O)N2CCN(c3ccc(Cl)cc3)CC2)nc2ccccc2c1=O	-15	-17	.	-2	3	.
c1cc(-c2ccc(C3[C@H]4CNC[C@@H]3N4CC3CCCC3)cc2)ccn1 (stereo not given in full)	.	.	-2	.	.	.
CN(Cc1nccn1C)C(=O)c1cc(COc2ccc3ncccc3c2)on1	-16	6	-4	-7	70*	19	MPTP abs DR=19*;MPTP counter DR=46*
c1ccc(Nc2nc(NCc3ccco3)c3ccccc3n2)cc1	-7	-1	-3	1	76*	91*

Screening data from PubChem BioAssay.
